# Experimental data taken from PubChem BioAssay.
# Values without a mark were called inactive. For some of these results: Entries with a potency or affinity are not part of this list. Activity calls are given as the source filed them. Unless noted, no rule for the calls is given here.
# Assays:
# [1] = antimalarial activity against Dd2 strain (AID 2302;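 active = growth inhibition above 50% at the single 2 µM test dose, taken to imply half-maximal potency below 2 µM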;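 also: 0% = DMSO untreated growth and 100% = chloroquine plus artemisinin killed control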); conditions: P. falciparum Dd2 in RBCs, LDH growth readout, 72 h; at 2 µM; active compounds read high
# [2] = human hepatoma cell viability loss – ATP luminescence, cytotoxicity control for P. falciparum antimalarial project, primary screen (AID 2303;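 active = inhibition above 50%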;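 also: 0% = DMSO wells and 100% = digitonin-killed cells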); conditions: HepG2 viability, 24-48 h, at 10 µM, active compounds read high
# [3] = target: L-lactate dehydrogenase (Plasmodium falciparum (isolate CDC / Honduras)) (UniProt Q27743); experiment: PfLDH activity inhibition – cell lysate, 3D7 strain, counter-screen for P. falciparum growth inhibition project (AID 2304);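 also: 0% = vehicle and 100% = reference inhibitor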; conditions: P. falciparum 3D7 crude extract, LDH APAD/NBT absorbance; at 2 µM; active compounds read high
# [4] = inhibition of 3D7 malaria parasite growth – strain 3D7 (AID 2306);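 also: 0% = DMSO wells and 100% = chloroquine plus artemisinin control wells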; conditions: P. falciparum 3D7 erythrocytic growth, LDH absorbance, 72 h; at 2 µM; active compounds read high
# [5] = target: Calcium-dependent protein kinase 1 (Plasmodium falciparum (isolate 3D7)) (UniProt P62344); experiment: PfCDPK1 kinase inhibitors, biochemical, TCAMS library (AID 1159585; cut-off not given, nearly all actives have IC50 up to about 0.98 µM;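 also: inhibitors leave more ATP so luminescence rises with inhibition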); conditions: recombinant PfCDPK1, Kinase-Glo ATP depletion luminescence
# [6] = target: Plasmodium falciparum protein kinase 6 (PK6, PF3D7_1337100) (UniProt Q8IDW1); experiment: PfPK6 kinase inhibitors, biochemical, TCAMS library (AID 1159586); conditions: recombinant PfPK6, Kinase-Glo ATP depletion luminescence
# [7] = target: Protein kinase 7 (PK7), Plasmodium falciparum 3D7 (PF3D7_0213400) (UniProt Q7YTF7); experiment: inhibition of Plasmodium PK7 catalytic activity – biochemical, TCAMS antimalarial set, Kinase-Glo luminescence (AID 1159587); conditions: recombinant PfPK7, Kinase-Glo ATP depletion luminescence
# [8] = target: Calcium-dependent protein kinase 4 (Plasmodium falciparum (isolate 3D7)) (UniProt Q8IBS5); experiment: PfCDPK4 kinase inhibitors, biochemical, TCAMS library (AID 1159588; cut-off not given, nearly all actives have IC50 up to about 0.91 µM); conditions: recombinant PfCDPK4, Kinase-Glo ATP depletion luminescence
# Sequence of Calcium-dependent protein kinase 4 (Plasmodium falciparum (isolate 3D7)) (Q8IBS5 whole entry, looked up): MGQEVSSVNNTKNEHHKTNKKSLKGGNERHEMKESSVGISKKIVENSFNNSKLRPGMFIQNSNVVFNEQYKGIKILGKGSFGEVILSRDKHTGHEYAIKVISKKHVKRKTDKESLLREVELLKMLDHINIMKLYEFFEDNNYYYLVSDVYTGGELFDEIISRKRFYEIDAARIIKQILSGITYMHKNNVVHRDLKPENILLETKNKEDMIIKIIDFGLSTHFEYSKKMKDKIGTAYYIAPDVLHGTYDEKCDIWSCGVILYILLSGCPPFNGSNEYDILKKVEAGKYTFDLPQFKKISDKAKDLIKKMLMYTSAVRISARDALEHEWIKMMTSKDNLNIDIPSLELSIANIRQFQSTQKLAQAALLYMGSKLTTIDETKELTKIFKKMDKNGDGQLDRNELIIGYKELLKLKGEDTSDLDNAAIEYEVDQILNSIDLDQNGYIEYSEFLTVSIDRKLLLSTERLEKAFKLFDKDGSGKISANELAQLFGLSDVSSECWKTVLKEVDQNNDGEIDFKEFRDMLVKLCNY
# Sequence of Plasmodium falciparum protein kinase 6 (PK6, PF3D7_1337100) (Q8IDW1 1-305): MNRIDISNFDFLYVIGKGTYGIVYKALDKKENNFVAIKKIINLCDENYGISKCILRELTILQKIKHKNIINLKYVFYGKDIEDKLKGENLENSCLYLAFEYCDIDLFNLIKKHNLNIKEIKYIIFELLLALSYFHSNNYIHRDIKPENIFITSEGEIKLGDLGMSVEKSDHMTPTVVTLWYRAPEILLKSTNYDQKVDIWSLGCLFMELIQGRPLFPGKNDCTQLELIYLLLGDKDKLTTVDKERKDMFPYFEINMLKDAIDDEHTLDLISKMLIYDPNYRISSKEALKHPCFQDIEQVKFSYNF
# Sequence of L-lactate dehydrogenase (Plasmodium falciparum (isolate CDC / Honduras)) (Q27743 whole entry, looked up): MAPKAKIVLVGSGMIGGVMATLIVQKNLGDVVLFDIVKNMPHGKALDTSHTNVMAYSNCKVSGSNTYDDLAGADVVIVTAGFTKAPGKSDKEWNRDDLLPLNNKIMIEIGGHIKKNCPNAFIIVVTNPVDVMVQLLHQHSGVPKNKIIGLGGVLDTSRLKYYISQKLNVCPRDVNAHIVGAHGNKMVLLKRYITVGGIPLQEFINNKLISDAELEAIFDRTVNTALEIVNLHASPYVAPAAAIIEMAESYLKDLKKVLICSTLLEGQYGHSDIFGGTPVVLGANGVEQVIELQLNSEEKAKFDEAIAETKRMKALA
# Sequence of Protein kinase 7 (PK7), Plasmodium falciparum 3D7 (PF3D7_0213400) (Q7YTF7 1-343): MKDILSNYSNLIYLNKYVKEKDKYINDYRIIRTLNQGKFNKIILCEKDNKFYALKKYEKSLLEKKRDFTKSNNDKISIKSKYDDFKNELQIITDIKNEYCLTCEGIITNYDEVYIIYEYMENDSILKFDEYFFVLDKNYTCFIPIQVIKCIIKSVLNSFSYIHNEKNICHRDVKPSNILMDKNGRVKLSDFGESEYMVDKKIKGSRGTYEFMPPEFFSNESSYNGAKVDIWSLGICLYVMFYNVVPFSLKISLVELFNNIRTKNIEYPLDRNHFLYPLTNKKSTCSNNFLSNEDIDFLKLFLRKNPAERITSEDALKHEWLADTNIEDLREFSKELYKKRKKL
# Sequence of Calcium-dependent protein kinase 1 (Plasmodium falciparum (isolate 3D7)) (P62344 whole entry, looked up): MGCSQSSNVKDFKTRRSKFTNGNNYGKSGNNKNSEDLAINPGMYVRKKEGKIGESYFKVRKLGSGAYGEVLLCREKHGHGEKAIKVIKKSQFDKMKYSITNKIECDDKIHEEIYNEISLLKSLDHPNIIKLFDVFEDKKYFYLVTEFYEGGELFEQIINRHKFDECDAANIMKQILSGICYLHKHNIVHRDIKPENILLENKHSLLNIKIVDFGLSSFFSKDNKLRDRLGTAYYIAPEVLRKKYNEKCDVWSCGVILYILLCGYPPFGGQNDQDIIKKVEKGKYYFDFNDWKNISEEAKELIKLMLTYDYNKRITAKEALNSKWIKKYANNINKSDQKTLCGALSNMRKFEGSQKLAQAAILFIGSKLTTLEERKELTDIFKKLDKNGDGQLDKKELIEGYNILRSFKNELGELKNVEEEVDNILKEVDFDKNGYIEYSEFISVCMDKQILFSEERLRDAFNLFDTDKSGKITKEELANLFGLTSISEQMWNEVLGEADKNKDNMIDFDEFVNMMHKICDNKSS
SMILES,growth inhibition [1],inhibition [2],inhibition [3] [%],growth inhibition [4],outcome [5],outcome [6],outcome [7],outcome [8]
CC(=O)Nc1ccc(C(=O)NC2CCN(c3ccnc4cc(Cl)ccc34)CC2)cc1,99% (active),5%,-4,101% (active),inactive,inactive,inactive,inactive
CCc1ccc(S(=O)(=O)Nc2ccc(CCN3CCC(N4CCCCC4)CC3)cc2)cc1,13%,35%,-2,100% (active),inactive,inactive,inactive,inactive
FC(F)(F)Oc1ccc(Nc2cc(-c3ccncc3)nc(-c3cccnc3)n2)cc1,52% (active),24%,0,94% (active),inactive,inactive,inactive,inactive
O=S(=O)(NC1CCN(c2ccnc3cc(Cl)ccc23)C1)c1ccc(F)cc1 (stereo not drawn),88% (active),3%,3,98% (active),inactive,inactive,inactive,inactive
CCC(C)CN1CCN(c2cc(NC(=O)c3cccs3)ccn2)C(C)C1 (stereo not drawn),72% (active),5%,0,88% (active),inactive,inactive,inactive,inactive
COc1ccc(N2CCN(CCCOc3ccc(NC(=O)c4cc(Cl)cc(Cl)c4)cc3)CC2)c(OC)c1,41%,38%,2,100% (active),inactive,inactive,inactive,inactive
O=C(Nc1ccc(OC2CCN(Cc3ccccc3)CC2)c(Cl)c1)c1ccco1,96% (active),8%,6,96% (active),inactive,inactive,inactive,inactive
N#Cc1ccc(N2C[C@@H](OCc3ccccc3)C[C@H]2C(=O)NCCC(c2ccccc2)c2ccccc2)c2ccccc12,96% (active),11%,-6,93% (active),inactive,inactive,inactive,inactive
COc1ccc2c(c1)Nc1ccc(Cl)cc1C2N (stereo not drawn),99% (active),16%,3,101% (active),inactive,inactive,inactive,inactive
Cc1[nH]c(C)c(-c2csc3ccccc23)c(=O)c1Cl,75% (active),7%,6,97% (active),inactive,inactive,inactive,inactive
c1csc(-c2ccc3c(c2)CC(NCc2c[nH]c4cnccc24)C3)c1 (stereo not drawn),34%,9%,-1,100% (active),inactive,inactive,inactive,inactive
CC(Oc1ccc(Cl)cc1)C(=O)NCCC1CCN(CCCCCNC(=O)/C=C/c2ccc(Cl)c(Cl)c2)CC1 (stereo not drawn),20%,48%,-5,89% (active),inactive,inactive,inactive,inactive
O=c1[nH]c(NCCCNCc2cc3c(Cl)cc(Cl)cc3[nH]2)nc2ccccc12,4%,10%,-3,91% (active),inactive,inactive,inactive,inactive
CC(C)c1ccc(NC(=O)N2CCc3ccc(OCCN(C(C)C)C(C)C)cc32)c(Br)c1,5%,6%,2,86% (active),inactive,inactive,inactive,inactive
O=C(Nc1cccc(F)c1)c1ccc(C(=O)NC2CCN(CC3CCCCC3)CC2)cc1,16%,22%,-7,96% (active),inactive,inactive,inactive,inactive
Cc1cccc(-c2ccc(CNC3CCN(CC4Cn5c(=O)ccc6ccc(F)c4c65)CC3)cn2)c1 (stereo not drawn),2%,-2%,-2,90% (active),inactive,inactive,inactive,inactive
COc1cc(-c2ccc3c(-c4ccc(C(=O)N5CCN(C)CC5)cc4)[nH]nc3n2)cc(OC)c1OC,54% (active),27%,4,91% (active),inactive,inactive,inactive,inactive
CCCc1cc(Cc2cnc(N)nc2N)cc2c1OC(C)C2C (stereo not drawn),0%,32%,-3,98% (active),inactive,inactive,inactive,inactive
COc1ccc(NC(=O)c2ccc(Br)c(C)c2)cc1N1CCN(CCCCc2ccccc2)CC1,17%,29%,-1,88% (active),inactive,inactive,inactive,inactive
COc1cccc2c1CCN(CCN1CCC(CNC(=O)c3ccc(-c4ccc(C#N)cc4)cc3)CC1)C2,98% (active),57% (active),6,99% (active),inactive,inactive,inactive,inactive
COc1ccc(NC(=O)CCNc2cc(C)nc(NCCOc3ccccc3)n2)cc1,2%,0%,-1,96% (active),inactive,inactive,inactive,inactive

SMILES,growth inhibition [1],inhibition [2],inhibition [3] [%],growth inhibition [4],outcome [5],outcome [6],outcome [7],outcome [8]
Cc1cc2[nH]c(-c3ccc(C(=O)NCCCN4CCN(c5cccc(Cl)c5)CC4)cc3F)nc2cc1Cl,79% (active),-2%,5,99% (active),inactive,inactive,inactive,inactive
CC(C)(C)C(=O)N1CCN(c2ccc([N+](=O)[O-])c(NC3CC3)c2)CC1,97% (active),8%,3,95% (active),inactive,inactive,inactive,inactive
COc1ccc2nccc([C@@H](O)CN3CCC(NCCOc4ccncc4)CC3)c2c1,-1%,11%,1,100% (active),inactive,inactive,inactive,inactive
S=c1nc(-c2ccccc2)n2ccsc2n1,0%,3%,-6,95% (active),inactive,inactive,inactive,inactive
COc1ccc2nc(C)cc(Nc3ccc(Oc4ccc(Cl)cc4)c(Cl)c3)c2c1,100% (active),48%,-2,101% (active),inactive,inactive,inactive,inactive
O=C(NCc1cccc(C(F)(F)F)c1)C1CCCN(C(=O)c2ccc(O)c(-c3ccc(Cl)c(Cl)c3)c2)C1 (stereo not drawn),32%,1%,6,94% (active),inactive,inactive,inactive,inactive
COC(=O)Nc1cc(C(F)(F)F)ccc1N1CCC(CNS(=O)(=O)c2ccc(OC)cc2)CC1,95% (active),13%,0,99% (active),inactive,inactive,inactive,inactive
O=[N+]([O-])c1cccc(CNCC2CCN(Cc3ccc(-c4ccccc4)cc3)CC2)c1,91% (active),28%,6,101% (active),inactive,inactive,inactive,inactive
CC(=O)c1ccc(O)c(CC(O)CO)c1 (stereo not drawn),-1%,3%,4,100% (active),inactive,inactive,inactive,inactive
CCc1ccc(NC(=O)N(CCCN2CCN(C)CC2)Cc2csc(-c3ccc(CNCc4ccccc4)cc3)n2)cc1,80% (active),17%,-1,99% (active),inactive,inactive,inactive,inactive
N#Cc1ccc(CN2CCC(Oc3ccc(NC(=O)c4cccs4)cc3)C2)cc1 (stereo not drawn),65% (active),5%,1,82% (active),inactive,inactive,inactive,inactive
CC(C)(C(=O)Nc1ccc(C2CCC(NCC3CC3)CC2)c(Cl)c1)c1ccc(C(F)(F)F)cc1 (stereo not drawn),18%,64% (active),-1,97% (active),inactive,inactive,inactive,inactive
OCC1CCCCN1Cc1cccc(-c2cccc(-c3nc4ccccc4[nH]3)c2)c1 (stereo not drawn),4%,24%,0,95% (active),inactive,inactive,inactive,inactive
CCOc1ccc(-c2nonc2NC(=O)c2ccc(OC)cc2)cc1OCC,77% (active),-1%,-1,98% (active),inactive,inactive,inactive,inactive
CC[C@H](C)CNC(=O)c1cncc(-c2ccc(CN(C)C3CCN(C)CC3)cc2)c1,97% (active),-16%,-2,101% (active),inactive,inactive,inactive,inactive
COc1ccc(C(=O)C2CCN(CCCCNC(=O)c3ccc(NC(=O)c4ccc(Cl)cc4)cc3)CC2)c(OC)c1,13%,47%,4,98% (active),inactive,inactive,inactive,inactive
Cc1ccc(CN2CCCN(Cc3ccc(C(=O)Nc4ccc(Cl)cc4)cc3)CC2)s1,5%,53% (active),3,85% (active),inactive,inactive,inactive,inactive
CC(CC(=O)NCC1(c2ccc(F)cc2Cl)CCOCC1)C(=O)c1ccc(Cl)cc1 (stereo not drawn),91% (active),6%,2,99% (active),inactive,inactive,inactive,inactive
CCCCCC(NCCCC)c1ccc(OCCOc2ccc(C(CCCCC)NCCCC)cc2)cc1 (stereo not drawn),96% (active),99% (active),-2,88% (active),inactive,inactive,inactive,inactive
O=S1(=O)C=C(c2ccccc2)CC1,44%,57% (active),-1,97% (active),inactive,inactive,inactive,inactive
